Measured values from the supplement of paper PMC10849652.
About 7,900 targets were measured; listed, in parts, are those with a hit and a random draw of the rest. About 0.6% of all pairs of compound and target were hits. A number with no mark means an inactive call.

Experiments:
Test in all cases: log2 fold change, soluble protein after heating vs DMSO (PISA); higher = thermal stabilisation; K562 cells, 10 uM, 30 min; active = over 0.2 and 3.5 SD of the protein, either way, in both replicates (recomputed)
[1] = compound: C#Cc1cccc(Nc2ncnc3cc(OCCOC)c(OCCOC)cc23)c1 [erlotinib]
Procedure, shortened: (§1)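 K562 cells (2×10^6 cells/mL) were treated with 10 μM compound for 30 min, and aliquots were heated for 3 min over 48°C-58°C. Pooled aliquots were extracted in PBS with 0.5% NP-40 at 4°C, and the supernatant after 21,000xg for 90 min was measured by TMTpro 16plex LC-MS/MS with channel sums equalised. Reported thermal stability, relative to control samples and from duplicates, is a log2 fold change.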

[2] = compound: C/C(=N\NC(=O)C1=CC(=CC=C1)S(=O)(=O)N2CCOCC2)/C3=C(C=CC(=C3)Cl)O
Procedure, shortened: as §1

[3] = compound: C1=CC(=C(C=C1Cl)C2=NC3=NC=CN=C3C(=N2)NC4=CC=NC=C4)F
Procedure, shortened: as §1

[4] = compound: C1=CC(=CC=C1C2=NC3=C(N2)C=C(C=C3)C(=O)N)OC4=CC=C(C=C4)Cl
Procedure, shortened: as §1

[5] = compound: C1=CC2=C(C=CC(=C2)/C=C\3/C(=O)NC(=NCC4=CC=CS4)S3)N=C1
Procedure, shortened: as §1

[6] = compound: C1=CC2=NC=CN=C2C=C1/C=C/3\C(=O)NC(=O)S3
Procedure, shortened: as §1

[7] = compound: C1=CC=C(C=C1)C2=NC(=C(N2)C3=CC=NC=C3)C4=CC(=C(C=C4)Cl)O
Procedure, shortened: as §1

[8] = compound: C1=CC=C2C(=C1)C3=NNC4=CC=CC(=C43)C2=O
Procedure, shortened: as §1

[9] = compound: C1CCN(C1)C(=O)NC2=CC=CC(=C2)NC3=NC=C(C(=N3)NCCC4=CN=CN4)Br
Procedure, shortened: as §1

[10] = compound: C1CN(CCC1(CC2=CC=C(C=C2)Cl)N)C3=NC=NC4=C3C=CN4
Procedure, shortened: as §1

[11] = compound: C1COCCN1CCN2C3=CC=CC=C3N=C2NC(=O)C4=CC(=CC=C4)[N+](=O)[O-] [IRAK-1-4 Inhibitor I]
Procedure, shortened: as §1

[12] = compound: C=CC(=O)N1CCC[C@@H](n2nc(-c3ccc(Oc4ccccc4)cc3)c3c(N)ncnc32)C1 [ibrutinib]
Procedure, shortened: as §1

[13] = compound: CC(=O)c1cnc2ccc(-c3cc(Cl)c(O)c(Cl)c3)nc2c1N[C@H]1CC[C@H](CN(C)C)CC1
Procedure, shortened: as §1

[14] = compound: CC(C)(C)Cn1c(N)nc2ccc(-c3[nH]c(C(C)(C)C)nc3-c3ccc(F)cc3)nc21 [ralimetinib]
Procedure, shortened: as §1

[15] = compound: CC(C)(O)CC(=O)NCCn1ccc2ncnc(Nc3ccc(Oc4cccc(C(F)(F)F)c4)c(Cl)c3)c21
Procedure, shortened: as §1

[16] = compound: CC(C)C1=C2N=C(C=C(N2N=C1)NCC3=CC=CC=C3)NCCCCCCN
Procedure, shortened: as §1

[17] = compound: CC(C)C[C@@H](C=O)NC(=O)[C@H](CC(C)C)NC(=O)[C@H](CC(C)C)NC(=O)OCc1ccccc1
Procedure, shortened: as §1

[18] = compound: CC(C)N(C[C@H]1O[C@@H](n2cnc3c(N)ncnc32)[C@H](O)[C@@H]1O)[C@H]1C[C@@H](CCc2nc3cc(C(C)(C)C)ccc3[nH]2)C1 [pinometostat]
Procedure, shortened: as §1

[19] = compound: CC1=C(C(CC(=O)N1)C2=CC=C(C=C2)C(F)(F)F)C(=O)NC3=C(C=C4C(=C3)C=NN4)F
Procedure, shortened: as §1

[20] = compound: CC1=C(C2=C(C=C1)C(=O)C3=CC=CC=C3N2CCCN)C
Procedure, shortened: as §1

UniProt Q5T5C0, sequence (Q5T5C0 whole entry, looked up): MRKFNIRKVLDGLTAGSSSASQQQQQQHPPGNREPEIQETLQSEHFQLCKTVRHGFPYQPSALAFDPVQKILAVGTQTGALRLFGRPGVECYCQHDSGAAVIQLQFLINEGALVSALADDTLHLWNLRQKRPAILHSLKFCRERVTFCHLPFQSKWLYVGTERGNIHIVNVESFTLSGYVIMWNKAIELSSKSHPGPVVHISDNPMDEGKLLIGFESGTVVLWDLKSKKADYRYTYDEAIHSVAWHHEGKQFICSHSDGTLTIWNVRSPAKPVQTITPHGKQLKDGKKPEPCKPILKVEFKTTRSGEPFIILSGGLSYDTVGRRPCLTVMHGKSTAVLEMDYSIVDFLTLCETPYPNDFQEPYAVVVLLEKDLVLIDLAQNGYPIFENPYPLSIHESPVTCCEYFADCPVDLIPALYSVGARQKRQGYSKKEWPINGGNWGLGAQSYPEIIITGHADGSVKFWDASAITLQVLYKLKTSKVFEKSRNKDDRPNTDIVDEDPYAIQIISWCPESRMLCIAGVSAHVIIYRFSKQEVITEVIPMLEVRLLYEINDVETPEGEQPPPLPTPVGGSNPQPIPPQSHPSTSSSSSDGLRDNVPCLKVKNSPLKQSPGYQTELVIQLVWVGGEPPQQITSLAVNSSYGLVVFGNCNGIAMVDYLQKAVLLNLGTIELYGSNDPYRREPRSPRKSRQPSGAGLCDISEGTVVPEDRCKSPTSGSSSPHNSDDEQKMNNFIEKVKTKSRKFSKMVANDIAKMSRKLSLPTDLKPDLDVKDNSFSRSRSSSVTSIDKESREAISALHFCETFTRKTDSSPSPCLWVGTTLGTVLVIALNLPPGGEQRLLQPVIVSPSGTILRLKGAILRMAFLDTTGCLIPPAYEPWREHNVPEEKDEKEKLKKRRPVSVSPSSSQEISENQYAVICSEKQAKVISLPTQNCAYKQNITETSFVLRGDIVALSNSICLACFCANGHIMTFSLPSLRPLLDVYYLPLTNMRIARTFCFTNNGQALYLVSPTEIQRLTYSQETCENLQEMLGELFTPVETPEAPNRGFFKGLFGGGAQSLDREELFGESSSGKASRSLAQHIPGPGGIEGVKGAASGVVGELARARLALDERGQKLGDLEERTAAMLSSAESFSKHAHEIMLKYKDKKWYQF
UniProt Q99523, sequence (Q99523 whole entry, looked up): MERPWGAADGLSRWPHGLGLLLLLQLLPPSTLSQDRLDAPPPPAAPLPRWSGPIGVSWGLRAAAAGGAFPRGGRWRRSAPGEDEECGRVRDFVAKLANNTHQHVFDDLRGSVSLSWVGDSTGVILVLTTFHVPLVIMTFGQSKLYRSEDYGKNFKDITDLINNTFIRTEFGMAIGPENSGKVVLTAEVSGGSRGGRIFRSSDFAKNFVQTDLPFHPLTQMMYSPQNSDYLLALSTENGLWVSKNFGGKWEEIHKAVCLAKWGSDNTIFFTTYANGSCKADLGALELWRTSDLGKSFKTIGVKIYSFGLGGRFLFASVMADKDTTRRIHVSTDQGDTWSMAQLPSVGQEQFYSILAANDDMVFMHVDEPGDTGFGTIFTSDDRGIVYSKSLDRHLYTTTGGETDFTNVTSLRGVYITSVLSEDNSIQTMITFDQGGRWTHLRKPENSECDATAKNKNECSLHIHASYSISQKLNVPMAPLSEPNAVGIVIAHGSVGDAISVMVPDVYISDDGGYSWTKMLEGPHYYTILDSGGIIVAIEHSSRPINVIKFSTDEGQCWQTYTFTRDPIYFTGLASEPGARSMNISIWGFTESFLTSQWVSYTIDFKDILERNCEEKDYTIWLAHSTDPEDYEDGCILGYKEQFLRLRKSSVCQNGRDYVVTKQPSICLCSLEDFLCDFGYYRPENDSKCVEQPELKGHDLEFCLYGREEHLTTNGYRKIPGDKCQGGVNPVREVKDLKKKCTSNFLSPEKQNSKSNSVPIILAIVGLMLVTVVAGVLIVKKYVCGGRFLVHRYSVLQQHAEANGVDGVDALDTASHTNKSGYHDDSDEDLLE
UniProt Q13428, sequence (Q13428 whole entry, looked up): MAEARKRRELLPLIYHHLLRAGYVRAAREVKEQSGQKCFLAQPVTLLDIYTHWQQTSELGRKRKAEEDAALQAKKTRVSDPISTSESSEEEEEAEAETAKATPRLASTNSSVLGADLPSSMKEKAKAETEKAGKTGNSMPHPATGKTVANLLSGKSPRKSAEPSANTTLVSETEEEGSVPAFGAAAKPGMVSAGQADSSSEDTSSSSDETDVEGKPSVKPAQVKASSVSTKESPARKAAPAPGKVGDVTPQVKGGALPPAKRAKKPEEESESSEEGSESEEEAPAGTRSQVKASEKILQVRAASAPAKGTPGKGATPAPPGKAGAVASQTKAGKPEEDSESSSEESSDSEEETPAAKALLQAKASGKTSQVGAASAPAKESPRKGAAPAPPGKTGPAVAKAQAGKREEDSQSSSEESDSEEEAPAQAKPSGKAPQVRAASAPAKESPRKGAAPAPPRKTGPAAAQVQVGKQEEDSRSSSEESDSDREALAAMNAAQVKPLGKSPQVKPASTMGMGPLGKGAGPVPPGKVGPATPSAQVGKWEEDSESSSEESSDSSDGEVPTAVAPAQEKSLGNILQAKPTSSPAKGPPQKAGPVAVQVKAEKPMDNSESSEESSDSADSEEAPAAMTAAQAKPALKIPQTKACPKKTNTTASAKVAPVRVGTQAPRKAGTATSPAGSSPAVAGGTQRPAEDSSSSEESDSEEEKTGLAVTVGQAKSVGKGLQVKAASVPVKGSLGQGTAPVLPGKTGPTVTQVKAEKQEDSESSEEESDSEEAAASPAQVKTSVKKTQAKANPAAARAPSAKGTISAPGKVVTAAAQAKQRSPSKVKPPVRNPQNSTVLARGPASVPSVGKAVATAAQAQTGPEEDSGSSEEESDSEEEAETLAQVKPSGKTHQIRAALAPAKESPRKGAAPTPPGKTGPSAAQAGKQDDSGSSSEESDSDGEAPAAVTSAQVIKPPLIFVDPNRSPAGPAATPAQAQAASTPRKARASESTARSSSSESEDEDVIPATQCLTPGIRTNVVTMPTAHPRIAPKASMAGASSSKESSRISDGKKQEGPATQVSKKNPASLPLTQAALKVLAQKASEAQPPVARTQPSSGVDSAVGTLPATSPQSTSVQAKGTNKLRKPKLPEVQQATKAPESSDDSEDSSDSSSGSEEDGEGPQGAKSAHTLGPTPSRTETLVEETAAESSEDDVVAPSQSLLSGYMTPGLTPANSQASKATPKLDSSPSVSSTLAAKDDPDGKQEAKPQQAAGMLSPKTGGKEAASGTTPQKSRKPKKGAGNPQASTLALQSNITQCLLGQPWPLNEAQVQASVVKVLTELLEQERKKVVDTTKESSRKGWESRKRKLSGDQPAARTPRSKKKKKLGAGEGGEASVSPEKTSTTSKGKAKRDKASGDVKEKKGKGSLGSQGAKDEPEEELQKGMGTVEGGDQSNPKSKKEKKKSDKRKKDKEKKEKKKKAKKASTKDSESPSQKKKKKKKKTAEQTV
UniProt Q9Y5X1, sequence (Q9Y5X1 whole entry, looked up): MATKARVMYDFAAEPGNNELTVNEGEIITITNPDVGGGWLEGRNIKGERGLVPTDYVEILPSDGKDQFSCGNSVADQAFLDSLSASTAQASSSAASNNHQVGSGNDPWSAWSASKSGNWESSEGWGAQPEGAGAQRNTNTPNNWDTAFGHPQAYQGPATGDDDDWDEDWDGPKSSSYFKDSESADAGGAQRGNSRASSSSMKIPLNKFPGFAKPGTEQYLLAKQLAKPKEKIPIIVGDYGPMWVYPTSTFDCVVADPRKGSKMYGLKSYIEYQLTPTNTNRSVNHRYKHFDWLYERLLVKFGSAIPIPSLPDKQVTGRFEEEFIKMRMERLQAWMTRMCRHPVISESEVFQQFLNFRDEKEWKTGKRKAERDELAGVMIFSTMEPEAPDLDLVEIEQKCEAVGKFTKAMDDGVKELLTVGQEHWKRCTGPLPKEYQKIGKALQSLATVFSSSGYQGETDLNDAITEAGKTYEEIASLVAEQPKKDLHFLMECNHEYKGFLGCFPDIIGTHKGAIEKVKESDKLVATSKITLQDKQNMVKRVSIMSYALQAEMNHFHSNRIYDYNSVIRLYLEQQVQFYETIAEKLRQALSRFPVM
UniProt Q9UHB9, sequence (Q9UHB9 whole entry, looked up): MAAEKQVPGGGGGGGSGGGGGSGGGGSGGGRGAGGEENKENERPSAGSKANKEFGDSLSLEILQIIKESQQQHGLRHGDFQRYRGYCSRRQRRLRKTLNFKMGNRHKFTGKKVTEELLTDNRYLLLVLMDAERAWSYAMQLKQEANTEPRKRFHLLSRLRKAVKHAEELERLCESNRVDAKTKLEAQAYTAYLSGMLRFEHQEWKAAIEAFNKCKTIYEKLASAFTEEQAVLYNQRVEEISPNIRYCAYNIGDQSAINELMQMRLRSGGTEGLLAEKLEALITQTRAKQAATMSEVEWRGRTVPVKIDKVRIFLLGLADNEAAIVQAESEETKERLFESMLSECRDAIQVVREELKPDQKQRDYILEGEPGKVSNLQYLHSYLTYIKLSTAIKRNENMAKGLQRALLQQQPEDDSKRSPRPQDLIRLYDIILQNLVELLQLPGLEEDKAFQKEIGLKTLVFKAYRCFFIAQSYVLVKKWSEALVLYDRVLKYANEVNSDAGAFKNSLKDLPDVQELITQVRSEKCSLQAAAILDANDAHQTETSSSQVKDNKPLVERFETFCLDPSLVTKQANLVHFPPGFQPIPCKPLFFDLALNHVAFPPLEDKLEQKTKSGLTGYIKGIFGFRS
UniProt Q9Y5M8, sequence (Q9Y5M8 whole entry, looked up): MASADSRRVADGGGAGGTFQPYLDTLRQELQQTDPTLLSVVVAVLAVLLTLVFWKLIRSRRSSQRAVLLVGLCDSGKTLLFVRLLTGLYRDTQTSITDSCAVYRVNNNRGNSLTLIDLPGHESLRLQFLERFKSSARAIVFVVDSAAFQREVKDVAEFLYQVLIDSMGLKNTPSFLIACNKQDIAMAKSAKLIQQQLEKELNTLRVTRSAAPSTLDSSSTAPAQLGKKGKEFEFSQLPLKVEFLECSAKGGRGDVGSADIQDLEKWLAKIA

Row | Target | log2 fold change [1] | log2 fold change [2] | log2 fold change [3] | log2 fold change [4] | log2 fold change [5] | log2 fold change [6] | log2 fold change [7] | log2 fold change [8] | log2 fold change [9] | log2 fold change [10] | log2 fold change [11] | log2 fold change [12] | log2 fold change [13] | log2 fold change [14] | log2 fold change [15] | log2 fold change [16] | log2 fold change [17] | log2 fold change [18] | log2 fold change [19] | log2 fold change [20]
1 | SRRM2 (UniProt Q9UQ35) | 0.067 | 0.095 | -0.136 | 0.07 | -0.123 | 0.014 | -0.044 | -0.073 | -0.061 | -0.128 | -0.074 | -0.015 | -0.326 | 0.063 | 0.01 | -0.258 | 0.002 | 0.005 | -0.005 | -0.181
2 | SRP68 (UniProt Q9UHB9) | 0.047 | 0.034 | -0.043 | -0.071 | 0.011 | 0.01 | 0.002 | -0.087 | 0.015 | -0.107 | -0.118 | -0.037 | 0.014 | 0.071 | -0.065 | -0.272 | 0.065 | 0.145 | -0.016 | -0.345 (active)
3 | SLC25A36 (UniProt Q96CQ1) | -0.077 | 0.008 | -0.083 | 0.003 | 0.031 | 0.102 | -0.104 | -0.034 | 0.053 | 0.068 | 0.048 | 0.066 | 0.029 | 0.019 | -0.167 | -0.03 | 0.007 | 0.01 | 0.108 | 0.012
4 | TAOK1 (UniProt Q7L7X3) | 0.006 | 0.045 | -0.027 | 0.09 | -0.033 | 0.009 | -0.009 | -0.007 | -0.005 | -0.01 | 0.011 | -0.057 | -0.827 (active) | 0.062 | 0.009 | -0.031 | 0.018 | -0.052 | 0.011 | 0.05
5 | SPAG9 (UniProt O60271) | 0.018 | -0.025 | 0.034 | -0.016 | 0.028 | 0.039 | -0.016 | -0.012 | 0.015 | -0.009 | -0.003 | -0.003 | 0.022 | 0 | -0.045 | -0.219 (active) | 0.016 | 0.028 | 0.011 | -0.004
6 | TBK1 (UniProt Q9UHD2) | -0.042 | 0.009 | 0.003 | -0.048 | 0.044 | 0.026 | -0.082 | 0.009 | 0.029 | -0.105 | -0.046 | -0.019 | -0.162 | 0.024 | -0.067 | -0.208 | 0.046 | 0.087 | 0.028 | -0.091
7 | STXBP5 (UniProt Q5T5C0) | 0.028 | 0.039 | 0.097 | 0.018 | 0.094 | 0.026 | 0.036 | -0.015 | -0.014 | 0.011 | -0.025 | -0.037 | -0.073 | 0.029 | -0.038 | -0.107 | -0.049 | 0.025 | 0.018 | 0.048
8 | STK39 (UniProt Q9UEW8) | 0.064 | 0.07 | 0.038 | -0.096 | 0.035 | 0.06 | 0.034 | 0.019 | 0.014 | -0.025 | 0.048 | -0.006 | -0.3 (active) | 0.022 | -0.09 | -0.124 | -0.018 | -0.02 | 0.013 | 0.007
9 | SRPRB (UniProt Q9Y5M8) | -0.015 | 0.106 | 0.122 | -0.018 | 0.045 | -0.036 | 0.089 | 0.024 | -0.006 | 0.017 | -0.021 | 0.004 | -0.014 | 0.034 | -0.055 | -0.036 | -0.051 | -0.026 | -0.109 | 0.292 (active)
10 | SNX6 (UniProt Q9UNH7) | 0.093 | 0.056 | 0.035 | 0.017 | 0.042 | -0.057 | -0.053 | -0.159 | 0.053 | -0.018 | 0.012 | 0.035 | -0.233 | -0.035 | -0.249 | -0.234 | 0.013 | 0.048 | 0.026 | -0.013
11 | SNX9 (UniProt Q9Y5X1) | -0.005 | 0.047 | -0.004 | -0.024 | 0.004 | 0.014 | -0.006 | -0.011 | -0.01 | 0.028 | -0.011 | 0.025 | -0.043 | 0.005 | 0.002 | 0.014 | 0.029 | 0.04 | 0.024 | 0.02
12 | TMBIM6 isoform 2 (UniProt P55061) | -0.019 | 0.029 | 0.051 | -0.062 | 0.067 | 0.076 | 0.019 | -0.07 | 0.026 | -0.01 | 0.023 | 0.001 | 0.004 | -0.208 | -0.437 (active) | -0.521 (active) | 0.135 | 0.017 | 0.003 | -0.075
13 | TK1 (UniProt P04183) | -0.029 | 0.004 | 0.044 | 0.017 | -0.02 | -0.012 | -0.03 | -0.011 | -0.028 | 0.046 | 0.037 | 0.025 | 0.003 | -0.048 | -0.016 | 0.059 | -0.001 | -0.013 | 0.06 | -0.01
14 | SORT1 (UniProt Q99523) | 0.005 | -0.024 | 0.03 | -0.012 | 0.014 | 0.034 | 0.022 | -0.018 | -0.012 | 0.06 | 0.044 | 0.044 | 0.031 | -0.005 | -0.027 | -0.202 | -0.028 | -0.03 | -0.002 | -0.019
15 | TCOF1 isoform 4 (UniProt Q13428) | 0.035 | -0.005 | -0.005 | -0.008 | -0.002 | 0.014 | -0.024 | -0.001 | -0.043 | -0.107 | -0.009 | -0.034 | -0.13 | 0.028 | 0.023 | -0.042 | -0.083 | 0.024 | 0.015 | -0.664 (active)
16 | SSR3 isoform 2 (UniProt Q9UNL2) | 0.019 | 0.054 | -0.013 | -0.003 | -0.187 | 0.037 | 0.006 | 0.028 | -0.119 | -0.011 | 0.158 | 0.029 | 0.132 | 0.06 | 0.031 | 0.01 | -0.049 | -0.134 | 0.036 | -0.022
